Measured values as given in PubChem BioAssay AID1159580 (chemical genetic matrix, 2015).
The campaign covered roughly 5,500 compounds. About 2,000 (36%) were called active. Roughly 18% stayed inconclusive and do not appear here. No stated cut-off is given here; in the data, active means normalized growth mostly below about 0.91 (no sharp cut-off); inconclusive means no clear call, values can overlap the other calls; inactive means mostly above about 0.92. This is one part of the list.

Assay: chemical genetic growth profiling, strain panel (AID 1159580);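 further: tested at 20 µM; growth read once vehicle control cultures reached saturation at 30 °C; 1 = growth at the plate median or of vehicle wells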
Conditions: S. cerevisiae deletion strains, growth OD

Measured: normalized growth

CC(C)C(C)/C=C/C(C)[C@H]1CCC2C3=CCC4CC(=O)CC[C@]4(C)C3CC[C@@]21C (some centres not stated)
inactive: locus YAL013W, strain DEP1, stronger effect = lower value 1.04 | locus YAL021C, strain ccr4, stronger effect = lower value 0.999 | locus YAL026C, strain drs2, stronger effect = lower value 1 | locus YAL030W, strain snc1, stronger effect = lower value 1 | locus YBL061C, strain skt5, stronger effect = lower value 1 | locus YBR009C, strain hhf1, stronger effect = lower value 0.981 | locus YBR021W, strain FUR4, stronger effect = lower value 1 | locus YBR023C, strain chs3, stronger effect = lower value 0.995 | locus YBR171W, strain sec66, stronger effect = lower value 0.986 | locus YBR229C, strain ROT2, stronger effect = lower value 1.02 | locus YBR231C, strain swc5, stronger effect = lower value 1.03 | locus YBR279W, strain paf1, stronger effect = lower value 1 | locus YCL011C, strain gbp2, stronger effect = lower value 1.01 | locus YCL016C, strain dcc1, stronger effect = lower value 1.01 | locus YCL029C, strain bik1, stronger effect = lower value 1.02 | locus YCL061C, strain MRC1, stronger effect = lower value 1.01 | locus YCL069W, strain vba3, stronger effect = lower value 0.996 | locus YCR088W, strain abp1, stronger effect = lower value 1 | locus YDL005C, strain med2, stronger effect = lower value 1 | locus YDL035C, strain GPR1, stronger effect = lower value 0.992 | locus YDL040C, strain nat1, stronger effect = lower value 1 | locus YDL074C, strain BRE1, stronger effect = lower value 1 | locus YDL101C, strain DUN1, stronger effect = lower value 1.01 | locus YDL185W, strain tfp1, stronger effect = lower value 1.01 | locus YDL192W, strain arf1, stronger effect = lower value 0.996 | locus YDR001C, strain nth1, stronger effect = lower value 1 | locus YDR069C, strain doa4, stronger effect = lower value 0.997 | locus YDR101C, strain arx1, stronger effect = lower value 1.03 | locus YDR137W, strain rgp1, stronger effect = lower value 0.927 | locus YDR150W, strain NUM1, stronger effect = lower value 1.02 | locus YDR159W, strain sac3, stronger effect = lower value 1 | locus YDR162C, strain NBP2, stronger effect = lower value 0.97 | locus YDR195W, strain ref2 0.928 | locus YDR297W, strain sur2, stronger effect = lower value 1 | locus YDR318W, strain mcm21, stronger effect = lower value 1.01 | locus YDR334W, strain swr1, stronger effect = lower value 1 | locus YDR335W, strain msn5, stronger effect = lower value 1.01 | locus YDR388W, stronger effect = lower value 1.01 | locus YDR392W, strain spt3, stronger effect = lower value 0.941 | locus YDR502C, strain sam2, stronger effect = lower value 0.999 | locus YEL003W, strain gim4, stronger effect = lower value 1.01 | locus YEL037C, strain rad23, stronger effect = lower value 1 | locus YEL061C, strain CIN8 (second series), stronger effect = lower value 1.01 | locus YEL061C, strain CIN8, stronger effect = lower value 1.01 | locus YER015W, strain faa2, stronger effect = lower value 1 | locus YER016W, strain bim1, stronger effect = lower value 1 | locus YER110C, stronger effect = lower value 1.01 | locus YER111C, strain swi4, stronger effect = lower value 1 | locus YER155C, strain BEM2 (second series), stronger effect = lower value 0.984 | locus YER155C, strain BEM2, stronger effect = lower value 1.03 | locus YER167W, strain BCK2, stronger effect = lower value 1.03 | locus YFR010W, strain ubp6, stronger effect = lower value 1.01 | locus YGL078C, strain dbp3, stronger effect = lower value 0.98 | locus YGL086W, strain mad1, stronger effect = lower value 1 | locus YGL167C, strain pmr1, stronger effect = lower value 0.995 | locus YGL173C, strain kem1, stronger effect = lower value 0.995 | locus YGL227W, strain vid30, stronger effect = lower value 1 | locus YGL240W, strain doc1, stronger effect = lower value 0.999 | locus YGL248W, strain PDE1, stronger effect = lower value 1.01 | locus YGL253W, strain hxk2, stronger effect = lower value 1.01 | locus YGR078C, strain PAC10, stronger effect = lower value 1.01 | locus YGR135W, strain pre9, stronger effect = lower value 1 | locus YGR252W, strain gcn5, stronger effect = lower value 0.985 | locus YHR013C, strain ard1, stronger effect = lower value 0.968 | locus YHR027C, strain rpn1, stronger effect = lower value 1.01 | locus YHR030C, strain SLT2, stronger effect = lower value 1.03 | locus YHR079C, strain IRE1 (second series), stronger effect = lower value 1.01 | locus YHR094C, strain hxt1, stronger effect = lower value 1.02 | locus YHR129C, strain ARP1, stronger effect = lower value 1.02 | locus YHR142W, strain chs7, stronger effect = lower value 1 | locus YHR200W, strain rpn10, stronger effect = lower value 1.01 | locus YIL066C, strain RNR3, stronger effect = lower value 1.01 | locus YIL073C, strain SPO22, stronger effect = lower value 1.02 | locus YIL125W, strain kgd1, stronger effect = lower value 1.01 | locus YIR030C, strain dcg1, stronger effect = lower value 1.02 | locus YJL092W, strain hpr5, stronger effect = lower value 1.01 | locus YJL095W, strain BCK1 (second series), stronger effect = lower value 1.01 | locus YJL095W, strain BCK1, stronger effect = lower value 1.02 | locus YJL115W, strain asf1, stronger effect = lower value 0.99 | locus YJL129C, strain trk1, stronger effect = lower value 0.998 | locus YJL134W, strain LCB3, stronger effect = lower value 1.02 | locus YJL154C, strain vps35, stronger effect = lower value 1.01 | locus YJL164C, strain tpk1, stronger effect = lower value 0.998 | locus YJL166W, strain qcr8, stronger effect = lower value 1.01 | locus YJL168C, strain set2, stronger effect = lower value 1 | locus YJL187C, strain SWE1 (second series), stronger effect = lower value 1.01 | locus YJL187C, strain SWE1, stronger effect = lower value 1 | locus YJR043C, strain POL32, stronger effect = lower value 1.02 | locus YJR075W, strain HOC1, stronger effect = lower value 1.03 | locus YKL009W, strain mrt4, stronger effect = lower value 0.95 | locus YKL068W, stronger effect = lower value 1.01 | locus YKL085W, strain MDH1 (second series), stronger effect = lower value 1.02 | locus YKL085W, strain MDH1, stronger effect = lower value 1.02 | locus YKL160W, strain elf1, stronger effect = lower value 1.01 | locus YKR001C, strain vps1, stronger effect = lower value 1.01 | locus YKR026C, strain gcn3, stronger effect = lower value 0.971 | locus YKR091W, strain srl3, stronger effect = lower value 1.01 | locus YLL001W, strain dnm1, stronger effect = lower value 0.997 | locus YLL026W, stronger effect = lower value 1 | locus YLL041C, strain sdh2, stronger effect = lower value 1 | locus YLR027C, strain aat2, stronger effect = lower value 1.01 | locus YLR039C, strain RIC1, stronger effect = lower value 0.968 | locus YLR058C, strain SHM2, stronger effect = lower value 1.02 | locus YLR102C, strain apc9, stronger effect = lower value 1.01 | locus YLR221C, strain rsa3, stronger effect = lower value 1.01 | locus YLR258W, strain gsy2, stronger effect = lower value 1 | locus YLR262C, strain YPT6 (second series), stronger effect = lower value 0.895 | locus YLR262C, strain YPT6, stronger effect = lower value 0.952 | locus YLR268W, strain sec22, stronger effect = lower value 1 | locus YLR320W, strain mms22, stronger effect = lower value 0.965 | locus YLR330W, strain CHS5, stronger effect = lower value 1.03 | locus YLR342W, strain FKS1 (second series), stronger effect = lower value 1.03 | locus YLR342W, strain FKS1, stronger effect = lower value 1 | locus YLR357W, strain rsc2, stronger effect = lower value 0.978 | locus YLR370C, strain arc18, stronger effect = lower value 0.998 | locus YLR371W, strain rom2, stronger effect = lower value 1.01 | locus YLR384C, strain iki3, stronger effect = lower value 0.997 | locus YLR418C, strain cdc73, stronger effect = lower value 1.03 | locus YML016C, strain PPZ1, stronger effect = lower value 1.02 | locus YML032C, strain rad52, stronger effect = lower value 1 | locus YML120C, strain ndi1, stronger effect = lower value 1.01 | locus YML124C, strain tub3, stronger effect = lower value 1.02 | locus YMR058W, strain fet3, stronger effect = lower value 1.01 | locus YMR078C, strain ctf18, stronger effect = lower value 1.02 | locus YMR125W, strain sto1, stronger effect = lower value 1.01 | locus YMR129W, stronger effect = lower value 0.999 | locus YMR205C, strain PFK2, stronger effect = lower value 0.976 | locus YMR223W, strain ubp8, stronger effect = lower value 0.986 | locus YMR231W, strain pep5, stronger effect = lower value 0.999 | locus YMR307W, strain GAS1, stronger effect = lower value 1.2 | locus YNL067W, strain RPL9B, stronger effect = lower value 1.02 | locus YNL071W, strain lat1, stronger effect = lower value 1.01 | locus YNL209W, strain ssb2, stronger effect = lower value 1.01 | locus YNL233W, strain BNI4, stronger effect = lower value 1.03 | locus YNL248C, strain rpa49, stronger effect = lower value 0.995 | locus YNL250W, strain rad50, stronger effect = lower value 1.01 | locus YNL271C, strain bni1, stronger effect = lower value 1 | locus YNL298W, strain CLA4, stronger effect = lower value 0.991 | locus YNL307C, strain MCK1, stronger effect = lower value 1.02 | locus YNL322C, strain KRE1 (second series), stronger effect = lower value 0.996 | locus YNR049C, strain mso1, stronger effect = lower value 1 | locus YNR052C, strain pop2, stronger effect = lower value 0.971 | locus YOL012C, strain htz1 1.52 | locus YOL147C, strain pex11, stronger effect = lower value 1.01 | locus YOR001W, strain rrp6, stronger effect = lower value 1 | locus YOR061W, strain CKA2, stronger effect = lower value 1.02 | locus YOR069W, strain VPS5, stronger effect = lower value 1.02 | locus YOR070C, strain gyp1, stronger effect = lower value 1 | locus YOR080W, strain dia2, stronger effect = lower value 1 | locus YOR083W, strain WHI5, stronger effect = lower value 1.01 | locus YOR106W, strain vam3, stronger effect = lower value 0.995 | locus YOR136W, strain idh2, stronger effect = lower value 1 | locus YOR144C, strain elg1, stronger effect = lower value 1.01 | locus YOR184W, strain ser1, stronger effect = lower value 1 | locus YOR265W, strain rbl2, stronger effect = lower value 0.999 | locus YOR270C, strain vph1, stronger effect = lower value 1.04 | locus YOR290C, strain snf2, stronger effect = lower value 0.936 | locus YOR316C, strain cot1, stronger effect = lower value 1.01 | locus YPL051W, strain arl3, stronger effect = lower value 1.03 | locus YPL078C, strain atp4, stronger effect = lower value 1 | locus YPL106C, strain sse1, stronger effect = lower value 1.01 | locus YPL240C, strain hsp82, stronger effect = lower value 0.998 | locus YPR119W, strain clb2, stronger effect = lower value 1.02 | locus YPR141C, strain kar3, stronger effect = lower value 1.01 | locus YPR163C, strain tif3, stronger effect = lower value 1.01 | locus YPR167C, strain met16, stronger effect = lower value 1.01 | strain wtn01, stronger effect = lower value 0.991
